# Measured values from article PMC10726135, “HNF4α isoforms regulate the circadian balance between carbohydrate and lipid metabolism in the liver”.
# The full ranking holds about 18,000 sequences; the median of “log2 normalized intensity” is about 0.36, and the highest 2% start at about 7.3. Many of the other results were omitted from the sample, so the highest values are more common in it than they were.
# Molecular target: T1, HNF4alpha8 (COS-7 nuclear extract) (Homo sapiens, UniProt P41235-5 1-452)
# T1 sequence: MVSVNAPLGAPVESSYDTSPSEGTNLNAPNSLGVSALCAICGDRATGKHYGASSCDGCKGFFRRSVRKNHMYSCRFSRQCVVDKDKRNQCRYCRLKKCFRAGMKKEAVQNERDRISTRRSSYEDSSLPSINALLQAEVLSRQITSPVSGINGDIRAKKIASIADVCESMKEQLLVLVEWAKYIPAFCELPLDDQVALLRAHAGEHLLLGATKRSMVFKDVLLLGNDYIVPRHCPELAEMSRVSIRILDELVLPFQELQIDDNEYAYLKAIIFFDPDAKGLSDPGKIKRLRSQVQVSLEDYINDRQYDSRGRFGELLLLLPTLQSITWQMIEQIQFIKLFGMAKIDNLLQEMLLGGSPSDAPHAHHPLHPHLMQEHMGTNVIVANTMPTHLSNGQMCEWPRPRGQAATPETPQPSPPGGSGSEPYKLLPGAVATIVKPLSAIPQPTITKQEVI
# Assay: protein-binding microarray; COS-7 nuclear extract on double-stranded Agilent 4x180k PBM; binding buffer, salt, pH and temperature not given in the material; high values mean tight binding
# Settings: chain copies: 2; label: 3' end of strand 1 on the slide; dsDNA, one strand shown
# Outline: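 Nuclear extracts from COS-7 cells expressing a transiently transfected human HNF4α isoform were put on a custom Agilent SurePrint G3 4x180k array carrying ~44,000 double-stranded ~60-nt test sequences in quadruplicate. Imaging used an Agilent G2565CA scanner at 2-µm resolution. Binding signal is the background-corrected, normalized gProcessedSignal from Agilent software.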
row,Sequence,binding signal [log2 normalized intensity]
1,AATGCGCAGAATTTCTTTTAATGTGTGCTTGCCTAGGGAGATTAGAGTATCGGTCGA,0.136
2,TTACTGGGGCCCATTGTATGAGGGTGAAGTGCCTAGGGAGATTAGAGTATCGGTCGA,0.972
3,TTGACCTTTATACCTGTACGTTACTCTGTAGCCTAGGGAGATTAGAGTATCGGTCGA,4.37
4,GGTGACCCCTCAGTTTTTCTCTTTTGACCTGCCTAGGGAGATTAGAGTATCGGTCGA,4.77
5,TCTAAGGCAAAACACCCCTTTCACTTCTTCGCCTAGGGAGATTAGAGTATCGGTCGA,0.915
6,TAGCCTTATCTCAGATGAGACTTTGGACTTGCCTAGGGAGATTAGAGTATCGGTCGA,8.64
7,AAACAGACCTCTCTCTCCCCAGACAGCCACGCCTAGGGAGATTAGAGTATCGGTCGA,2.71
8,CTCTTTGGTGCAAAGGTCAGGACAAGGCTCGCCTAGGGAGATTAGAGTATCGGTCGA,4.73
9,GAGGAAAACCAGCTCAGTGGAAATTGTCCTGCCTAGGGAGATTAGAGTATCGGTCGA,0.989
10,TAAGATACGAAGGGTTTAAAGGGCAGAAGAGCCTAGGGAGATTAGAGTATCGGTCGA,2.39
11,TGCACTTTGCCCTCTCTTCAGCACCTTTTAGCCTAGGGAGATTAGAGTATCGGTCGA,5.26
12,GAATTTTGGACAAGGTAACCCCCAACATTCGCCTAGGGAGATTAGAGTATCGGTCGA,3.79
13,GGGCAGCAAACCTACCTGAACTTTGCCCCAGCCTAGGGAGATTAGAGTATCGGTCGA,8.83
14,CTTGGGGGAGGAGGGCAACCTTTGAACTGGGCCTAGGGAGATTAGAGTATCGGTCGA,6.02
15,GGCTCCCTGGGGTTAAAATGTTTACTGAAGGCCTAGGGAGATTAGAGTATCGGTCGA,0.937
16,CCTTGATGTGTATTTGTAGCTTCAAACCAGGCCTAGGGAGATTAGAGTATCGGTCGA,1.52
17,TGGGAGCAAAGGTCAAGAGTTTTAAAGTATGCCTAGGGAGATTAGAGTATCGGTCGA,5.47
18,AAAAAGTCCCTGGTCCCATAGGAAAGTGAGGCCTAGGGAGATTAGAGTATCGGTCGA,-0.813
19,TTATCTCAGATGAGACTTTGGACTTTTGAAGCCTAGGGAGATTAGAGTATCGGTCGA,8.04

row,Sequence,binding signal [log2 normalized intensity]
1,AGAGCAGGAATTCTGATCTTTGACCTCTCCGCCTAGGGAGATTAGAGTATCGGTCGA,8.08
2,CTTCCACCCACTTTATCTTCTATAGGAATTGCCTAGGGAGATTAGAGTATCGGTCGA,0.738
3,ACCTTTGCCCTTGACTTTTTGTGGGGGCAGGCCTAGGGAGATTAGAGTATCGGTCGA,3.39
4,CACCTCTGCTTATCTCAACTGATTTACCTCGCCTAGGGAGATTAGAGTATCGGTCGA,0.918
5,TTCTGATCTTTGACCTCTCCAGGGTCCTTGGCCTAGGGAGATTAGAGTATCGGTCGA,5.35
6,CAGGACTGCGTAACTTACAGTGCACTTTGAGCCTAGGGAGATTAGAGTATCGGTCGA,5.6
7,GCCTTATTATCTGCTTTTATGACCTTTGACGCCTAGGGAGATTAGAGTATCGGTCGA,8.05
8,AGCTACTAGCAAATCTGCCCAACCTTTGCCGCCTAGGGAGATTAGAGTATCGGTCGA,2.1
9,TGCATGGATTTCTCAGTTGAGGAATGGGTAGCCTAGGGAGATTAGAGTATCGGTCGA,0.827
10,CACTTACAAGTGTACAAAGGTCACTTCTGTGCCTAGGGAGATTAGAGTATCGGTCGA,7.03
11,AGGTTCCTCGCCTATGGTATGTATGGAATGGCCTAGGGAGATTAGAGTATCGGTCGA,2.2
12,GACTCATCTCCAAACGAGACTTTGGACTTTGCCTAGGGAGATTAGAGTATCGGTCGA,9.58
13,ATTCATTCCCTAAGATTCTGGTCAAAGGTCGCCTAGGGAGATTAGAGTATCGGTCGA,7.83
14,TCCAGATCAAGGATTTTTTCTTGGACTTTGGCCTAGGGAGATTAGAGTATCGGTCGA,5.67
15,CCTCTTTGAGTCTGGTGTTCTCTTGGCCAAGCCTAGGGAGATTAGAGTATCGGTCGA,1.63
16,TTCCGCGGACGTGTTCCCACAGTGCCCTCTGCCTAGGGAGATTAGAGTATCGGTCGA,3.77
17,ACTAAAGGTTAAACATGTACTCTGTACTCCGCCTAGGGAGATTAGAGTATCGGTCGA,3.43
18,GTTTGCATTTTAACCTTTGGCTGGTAGAGCGCCTAGGGAGATTAGAGTATCGGTCGA,4.17
19,CCTCGAGGCAACCTTTGACCTGGTACTATGGCCTAGGGAGATTAGAGTATCGGTCGA,6.8

row,Sequence,binding signal [log2 normalized intensity]
1,GTGCAAAGGCCTTAAAGTGTAAATATTTGAGCCTAGGGAGATTAGAGTATCGGTCGA,0.546
2,AGTTGGAAAATATTTCTCTGAACTTTGACCGCCTAGGGAGATTAGAGTATCGGTCGA,8.68
3,AGTCTGCTCAAGTCTTTTAGAATGTGGATGGCCTAGGGAGATTAGAGTATCGGTCGA,1.71
4,TATTGAGAAGAAACCTTTGCCCAACAGGATGCCTAGGGAGATTAGAGTATCGGTCGA,2.13
5,GGATTTTTTCTTGGACTTTGGTCATCCTTTGCCTAGGGAGATTAGAGTATCGGTCGA,7.39
6,CGCATTTCTGCTTCTTCTCATTCTTGGAATGCCTAGGGAGATTAGAGTATCGGTCGA,1.49
7,CTTACGGCCCTGTGGTGTTCGCTAAGATGTGCCTAGGGAGATTAGAGTATCGGTCGA,0.705
8,TATCAGCTCTCCGTGGACTTTGCCCCCTACGCCTAGGGAGATTAGAGTATCGGTCGA,11.3
9,TCAGAAACAGGAATTCAAAGGTGCAAAGGTGCCTAGGGAGATTAGAGTATCGGTCGA,2.84
10,AGTCCTGACCTTGGACTCTGCCCTTGGCCTGCCTAGGGAGATTAGAGTATCGGTCGA,6.67
11,GCCTCTTTATCTCCTCCCCTTGAGACTTTAGCCTAGGGAGATTAGAGTATCGGTCGA,2.97
12,GTGGGTGCCAAACAAAAAGGGCAAAGGTCAGCCTAGGGAGATTAGAGTATCGGTCGA,8.84
13,GACGGGAGGAAAACTGGGCAAAGGTCAGGAGCCTAGGGAGATTAGAGTATCGGTCGA,5.58
14,CATGACCTTTGGACTGTGACCCCACCTCTCGCCTAGGGAGATTAGAGTATCGGTCGA,7.69
15,GCAGTTCCTGATCTTTGACCTGGAGCATGAGCCTAGGGAGATTAGAGTATCGGTCGA,5.34
16,CCCTGGTCTCTCTTACCCAACCAAAAACAAGCCTAGGGAGATTAGAGTATCGGTCGA,3.38
17,TTCGGTGCTGACCTTTGTTCACATTTGTGCGCCTAGGGAGATTAGAGTATCGGTCGA,5.96
18,TTTTCAACATATACTTTGAACTTGTTTTTTGCCTAGGGAGATTAGAGTATCGGTCGA,2.56
